The target of assay [1] is Tumor susceptibility gene 101 protein (Homo sapiens) (UniProt Q99816). Kind of assay: qHTS Assay for Iinhibitors of HIV-1 Budding by Blocking the Interaction of PTAP/TSG101: Hit Validation (AID 651600). For activity change, negative = inhibition: % is set by controls: 0 for no effect and ±100 for the full control effect. Note: nearly all actives have a fitted effect of over 70% in size. Note: potency is the fitted concentration of half-maximal effect. The method in brief:
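Tsg101 binding domain 10 uM + FITC-PTAP peptide 50 nM (final), 10 mM HEPES pH 7.5/0.15 M NaCl/0.01% Tween 20/3 mM EDTA/0.1 mM TCEP; 20 min RT; FP read, FITC filters.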
On the technique in general: qHTS replaces the single test concentration by a dilution series.

For assay [2], the target named is Rap guanine nucleotide exchange factor 3 (Homo sapiens) (UniProt O95398). Briefly: Confirmatory qHTS for antagonist of cAMP-regulated guanine nucleotide exchange factor 3 (EPAC1) (AID 1645880).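 For activity, negative = inhibition: plate controls were DMSO only for no effect and full effect of the ATA control for full effect.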 Note: nearly all actives have a fitted effect of over 55% in size. Note: potency is the fitted concentration of half-maximal effect. The settings on record: EPAC1 Rap1B-BODIPY-GDP exchange, fluorescence; activity, negative = inhibition: at 115 µM (top of the series). The procedure, abridged: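 Nucleotide exchange uses 100 nM EPAC1, 250 nM RAP1B-BODIPY-GDP and 50 uM GDP, with compounds in a concentration-titration series. After 5 min at room temperature, fluorescence (480 nm ex/540 nm em) is read every 5 min for 30 min. Data are normalized to control ATA and DMSO.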

Assay [3] has the same target. Briefly: Confirmatory qHTS for agonist of cAMP-regulated guanine nucleotide exchange factor 3 (EPAC1) (AID 1645881).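 For activation: EPAC1 catalysed release of BODIPY-GDP from Rap1B seen as fluorescence loss; 100% = effect of cAMP agonist control.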 Note: nearly all actives have a fitted effect of over 75% in size. Note: potency is the fitted concentration of half-maximal effect.
The target in assay [4] is Rap guanine nucleotide exchange factor 4 (Homo sapiens) (UniProt Q8WZA2). Kind of assay: Confirmatory qHTS for antagonist of cAMP-regulated guanine nucleotide exchange factor 4 (EPAC2) (AID 1645885). For activity change, negative = inhibition: % is set by controls: 0 for no effect and ±100 for the full control effect. Note: nearly all actives have a fitted effect of over 25% in size. Note: potency is the fitted concentration of half-maximal effect.
Assay [5] concerns the target Rap guanine nucleotide exchange factor 3 (Homo sapiens) (UniProt O95398). Briefly: Counterscreen qHTS for antagonist of cAMP-regulated guanine nucleotide exchange factor 3 (EPAC1) (AID 1645888).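 Note: fluorescence loss as bound BODIPY-GDP is released from Rap1B; % of control where 0% means no effect.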 The procedure, abridged:
(§1)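 Measured: fluorescence of BODIPY-GDP bound to Rap1B, which falls as exchange proceeds. Conditions include 50 uM competing GDP, 5 and 30 min reads, and a later cAMP challenge for antagonist detection.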
Background: A counterscreen serves to expose hits that act by an unwanted route or on another target.

Assay [6] shares this target. Briefly: Counterscreen qHTS for agonist of cAMP-regulated guanine nucleotide exchange factor 3 (EPAC1) (AID 1645889). For activation: % of control where 0% means no effect. Note: nearly all actives have a fitted effect of over 40% in size. Note: potency is the fitted concentration of half-maximal effect. The procedure, abridged: as §1
In assay [7] the target is Tyrosyl-DNA phosphodiesterase 1 (Homo sapiens) (UniProt Q9NUW8). Kind of assay: Confirmation Assay for Inhibitors of Tyrosyl-DNA Phosphodiesterase (TDP1) (AID 489007). Note: potency is the fitted concentration of half-maximal effect; nearly all actives have a fitted effect of over 40% in size. The settings on record: recombinant human TDP1 enzymatic activity, dose-response. The method in brief:
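Tdp1 1 nM + cpd, 15 min RT; add biotin/phosphotyrosine-FITC oligo 15 nM, 5 min RT; add AS donor/acceptor beads 10 ug/ml, 10 min RT; read AlphaScreen. No-enzyme wells = max signal.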

Assay [8] can be described thus: qHTS for Inhibitors of the vitamin D receptor (VDR): Hit Validation using a Texas Red Assay (AID 602201). Note: potency is the fitted concentration of half-maximal effect. The method in brief:
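Fluorescence polarization (Ex 595/Em 615 nm) of Texas Red (7 nM) with 1.5 uM VDR-LBD and LG19078 (final concentrations). Compounds were incubated for 2 hours at room temperature.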

Results filed as inconclusive are left out. A number with no mark means an inactive call. Activity calls are given as the source filed them. Calls come from the whole dose curve; as a rule, active = well fitted curve in the direction sought with a large enough effect; inconclusive = small, poorly fitted or top-dose-only effect, or another doubt; inactive = no such curve, though single readings can be large; an effect the other way counts as inactive or inconclusive.

Data on 26 compounds can be found in PubChem BioAssay (NCATS).

Sequence of Rap guanine nucleotide exchange factor 4 (Homo sapiens) (Q8WZA2 whole entry, looked up): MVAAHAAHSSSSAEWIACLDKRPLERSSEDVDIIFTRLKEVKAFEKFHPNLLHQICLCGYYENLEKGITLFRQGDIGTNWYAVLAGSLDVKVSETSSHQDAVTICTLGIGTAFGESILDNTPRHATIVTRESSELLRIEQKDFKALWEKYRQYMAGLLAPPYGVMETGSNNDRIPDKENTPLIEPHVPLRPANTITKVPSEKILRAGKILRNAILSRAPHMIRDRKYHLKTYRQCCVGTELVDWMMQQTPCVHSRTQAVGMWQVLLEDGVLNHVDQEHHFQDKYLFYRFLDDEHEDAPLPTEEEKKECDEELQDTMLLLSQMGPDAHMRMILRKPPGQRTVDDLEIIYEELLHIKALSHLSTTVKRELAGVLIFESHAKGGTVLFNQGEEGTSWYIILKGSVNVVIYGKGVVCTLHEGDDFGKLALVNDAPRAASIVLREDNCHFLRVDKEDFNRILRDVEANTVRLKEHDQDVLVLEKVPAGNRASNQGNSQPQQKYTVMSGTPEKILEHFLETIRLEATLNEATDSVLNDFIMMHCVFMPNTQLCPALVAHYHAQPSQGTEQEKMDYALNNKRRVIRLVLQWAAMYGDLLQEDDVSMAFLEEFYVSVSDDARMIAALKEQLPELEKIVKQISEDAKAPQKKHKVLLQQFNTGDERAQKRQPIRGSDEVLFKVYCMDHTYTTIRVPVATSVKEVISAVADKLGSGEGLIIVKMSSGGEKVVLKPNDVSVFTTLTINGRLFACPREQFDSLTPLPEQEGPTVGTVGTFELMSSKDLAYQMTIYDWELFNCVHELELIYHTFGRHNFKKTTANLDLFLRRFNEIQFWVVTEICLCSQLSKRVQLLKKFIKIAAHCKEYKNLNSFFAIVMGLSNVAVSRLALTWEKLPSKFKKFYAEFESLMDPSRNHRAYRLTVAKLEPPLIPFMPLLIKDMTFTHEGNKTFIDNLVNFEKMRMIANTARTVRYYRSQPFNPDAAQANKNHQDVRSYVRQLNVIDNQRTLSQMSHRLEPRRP
Sequence of Tumor susceptibility gene 101 protein (Homo sapiens) (Q99816 whole entry, looked up, the tested form may be a part): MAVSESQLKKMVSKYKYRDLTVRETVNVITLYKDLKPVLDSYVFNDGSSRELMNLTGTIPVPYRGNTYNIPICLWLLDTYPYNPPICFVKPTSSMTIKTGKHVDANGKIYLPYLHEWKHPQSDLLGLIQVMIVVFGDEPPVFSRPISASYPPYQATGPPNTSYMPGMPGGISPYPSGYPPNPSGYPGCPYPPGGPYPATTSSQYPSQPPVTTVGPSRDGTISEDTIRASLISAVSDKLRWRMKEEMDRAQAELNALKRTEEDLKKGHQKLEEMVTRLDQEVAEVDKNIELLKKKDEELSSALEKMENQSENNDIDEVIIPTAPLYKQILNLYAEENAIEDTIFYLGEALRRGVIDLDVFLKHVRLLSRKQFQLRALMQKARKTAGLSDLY
Sequence of Rap guanine nucleotide exchange factor 3 (Homo sapiens) (O95398 whole entry, looked up): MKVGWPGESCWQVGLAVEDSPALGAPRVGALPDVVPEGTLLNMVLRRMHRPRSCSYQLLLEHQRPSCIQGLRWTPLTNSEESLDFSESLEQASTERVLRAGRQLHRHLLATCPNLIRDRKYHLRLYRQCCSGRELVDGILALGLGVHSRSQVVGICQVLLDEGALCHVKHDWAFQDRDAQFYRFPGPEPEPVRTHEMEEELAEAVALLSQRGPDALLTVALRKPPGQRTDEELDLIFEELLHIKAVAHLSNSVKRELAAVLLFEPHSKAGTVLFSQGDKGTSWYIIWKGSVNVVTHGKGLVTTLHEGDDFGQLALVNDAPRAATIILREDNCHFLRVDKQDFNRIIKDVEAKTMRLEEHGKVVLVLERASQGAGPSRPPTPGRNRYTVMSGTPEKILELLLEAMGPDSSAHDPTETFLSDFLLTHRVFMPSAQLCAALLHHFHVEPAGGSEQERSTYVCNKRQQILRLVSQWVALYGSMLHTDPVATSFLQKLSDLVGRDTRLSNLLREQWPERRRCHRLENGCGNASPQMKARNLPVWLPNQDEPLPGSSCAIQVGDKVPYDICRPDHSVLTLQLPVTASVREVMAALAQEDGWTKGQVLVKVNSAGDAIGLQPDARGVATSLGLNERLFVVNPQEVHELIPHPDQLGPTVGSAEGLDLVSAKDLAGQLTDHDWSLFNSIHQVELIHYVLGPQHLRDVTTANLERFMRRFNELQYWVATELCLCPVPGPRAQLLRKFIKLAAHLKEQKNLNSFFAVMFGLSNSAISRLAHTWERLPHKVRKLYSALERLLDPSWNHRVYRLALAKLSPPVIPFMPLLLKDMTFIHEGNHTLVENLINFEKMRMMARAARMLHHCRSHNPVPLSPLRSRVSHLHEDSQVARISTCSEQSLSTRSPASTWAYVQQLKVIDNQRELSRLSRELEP
Sequence of Tyrosyl-DNA phosphodiesterase 1 (Homo sapiens) (Q9NUW8 whole entry, looked up): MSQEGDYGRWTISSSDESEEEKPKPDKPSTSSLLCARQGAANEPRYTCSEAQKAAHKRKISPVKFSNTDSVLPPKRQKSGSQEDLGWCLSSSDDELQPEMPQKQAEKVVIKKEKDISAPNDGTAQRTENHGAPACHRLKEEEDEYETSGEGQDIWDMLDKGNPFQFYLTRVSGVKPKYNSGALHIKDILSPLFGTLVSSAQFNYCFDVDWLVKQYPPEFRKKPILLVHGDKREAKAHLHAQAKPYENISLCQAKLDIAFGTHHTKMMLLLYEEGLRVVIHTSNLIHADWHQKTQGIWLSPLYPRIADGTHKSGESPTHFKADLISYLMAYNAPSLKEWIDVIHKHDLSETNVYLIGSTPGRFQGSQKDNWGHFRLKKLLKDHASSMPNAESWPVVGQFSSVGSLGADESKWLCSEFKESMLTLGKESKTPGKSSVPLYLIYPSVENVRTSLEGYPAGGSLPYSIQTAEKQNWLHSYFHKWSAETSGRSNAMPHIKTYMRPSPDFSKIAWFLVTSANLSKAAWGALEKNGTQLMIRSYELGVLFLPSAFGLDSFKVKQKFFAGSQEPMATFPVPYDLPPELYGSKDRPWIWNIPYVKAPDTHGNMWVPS

Regarding `CCN(CC)c1ccc(/C=c2\sc3nc4ccccc4n3c2=O)c(O)c1`, the Potency result in assay [1], in assay [2], in assay [3], in assay [4] and in assay [5] was “inactive” in each case. In addition, the Potency in assay [6] is 56.2 µM (active).

For `CN(Cc1ccccc1)c1nc(-c2ccc(F)cc2)cc(C(F)(F)F)n1`, the values for the Potency in assay [7] and in assay [4] were 28.2 µM (active) and 0.0849 µM (active), respectively. Further, the Potency result in assay [2], in assay [3], in assay [5] and in assay [6] was “inactive” in each case.

For `Cc1cccc(NC(=O)CC2C(=O)OCCN2Cc2ccccc2)c1` (stereo unspecified), the Potency result in assay [2], in assay [3], in assay [4], in assay [5] and in assay [6] was “inactive” each time.

For the compound `COc1ccc2c(c1)Cc1sc(NC(=O)c3cccc(C)c3)nc1-2`, the Potency in assay [8] was 10 µM (active); in assay [2], 84.9 µM (active). In addition, the Potency entry in assay [3], in assay [4] and in assay [5] was “inactive” each time.

Turning to `CCOC(=O)c1cc2c(=O)n3ccccc3nc2n(C(C)C)c1=NC(=O)c1cc2ccccc2o1`, the Potency in assay [2] was 75.7 µM (active). The Potency entry in assay [3], in assay [4], in assay [5] and in assay [6] was “inactive” throughout.

On to `Nc1ccc2c(O)cc(S(=O)(=O)O)cc2c1`, for which the Potency in assay [2] was 4.26 µM (active). The Potency result in assay [3], in assay [4], in assay [5] and in assay [6] was “inactive” throughout.

With `COC(=O)NCc1c(C)nn(-c2ccccc2)c1-n1cccc1`, the Potency entry in assay [2], in assay [3], in assay [4], in assay [5] and in assay [6] was “inactive” in each case.

With `CCn1cc(C=C2C(=O)c3ccccc3C2=O)c2ccccc21`, the Potency in assay [1] is 14.6 µM (active). The Potency entry in assay [2], in assay [3], in assay [4], in assay [5] and in assay [6] was “inactive” throughout.

Turning to `Nc1cccc2c(O)cc(S(=O)(=O)O)cc12`, the Potency in assay [1] is 18.3 µM (active); in assay [2], 13.5 µM (active); in assay [3], 50.1 µM (active); in assay [4], 0.757 µM (active); in assay [6], 79.4 µM (active). The Potency entry in assay [5] was “inactive”.

For `CC(C)COc1ccc(C(=O)Nc2cc(-c3ccccc3)no2)cc1`, the Potency result in assay [2], in assay [3], in assay [4], in assay [5] and in assay [6] was “inactive” in each case.

As to `CCc1ccc[n+](-c2[nH]c(=O)sc2/C=N/NC([S-])=Nc2ccccc2)c1`, the Potency in assay [1] was 14.6 µM (active); in assay [6], 50.1 µM (active). Besides, the Potency result in assay [2], in assay [3], in assay [4] and in assay [5] was “inactive” in each case.

Turning to `Cc1nnc(N2CCC(C(=O)NC3CCCCC3)CC2)c2nn(-c3ccccc3)c(C)c12`, the Potency entry in assay [2], in assay [3], in assay [4], in assay [5] and in assay [6] was “inactive” each time.

Take `COc1ccc(N=Nc2nc3ccc(Br)cc3n2C)cc1`: the Potency result in assay [2], in assay [3], in assay [4] and in assay [5] was “inactive” each time. Further, the Potency in assay [6] was 50.1 µM (active).

Consider `COc1cc([N+](=O)[O-])ccc1-c1ccc(/C=C2\C(=O)ON=C2c2ccccc2)o1`, for which the Potency is 3.16 µM (active) in assay [8] and 19 µM (active) in assay [2]. In addition, the Potency entry in assay [3], in assay [4], in assay [5] and in assay [6] was “inactive” each time.

For `Cc1ccc(C)c(Oc2nnnn2-c2ccccc2)c1`, the Potency result in assay [2], in assay [3], in assay [4], in assay [5] and in assay [6] was “inactive” each time.

In the case of `CCC(C)Cn1c(COc2ccc(OC)cc2)nc2ccccc21` (stereo unspecified), the Potency entry in assay [2], in assay [3], in assay [4], in assay [5] and in assay [6] was “inactive” each time.

For `CCN(CC(=O)NCc1cccs1)C(=O)c1ccc(S(=O)(=O)Nc2ccccc2)cc1`, the Potency result in assay [2], in assay [3], in assay [4], in assay [5] and in assay [6] was “inactive” each time.

Take `N#CC1=C2N=C(N)c3c(sc4c3CCCCC4)N2C2=C(C(=O)CCC2)C1c1ccccc1` (stereo unspecified): the Potency entry in assay [2], in assay [3], in assay [4], in assay [5] and in assay [6] was “inactive” throughout.

Turning to `O=C(c1ccccc1Br)N(Cc1ccco1)Cc1ccco1`, the Potency entry in assay [2], in assay [3], in assay [4], in assay [5] and in assay [6] was “inactive” throughout.

As for `CCOc1ccccc1NC(=O)N1CCC(N2CCN(Cc3ccccc3)C(=O)C2=O)CC1`, the Potency result in assay [2], in assay [3], in assay [5] and in assay [6] was “inactive” throughout. Also, the outcome in assay [4] is “inactive [at 12.7 µM]”.

Take `Cc1ccc(-n2nc3c(=O)n(CCCC(=O)NCc4ccc(F)cc4)nc(C)c3c2C)cc1`: the Potency result in assay [2], in assay [3], in assay [5] and in assay [6] was “inactive” in each case. Moreover, the outcome in assay [4] is “inactive [at 12.7 µM]”.

For `CCOC(=O)Nc1ccccc1C(=O)Nc1cc(C)cc(C)c1`, the Potency entry in assay [2], in assay [3], in assay [4] and in assay [5] was “inactive” throughout. Further, the Potency in assay [6] was 0.631 µM (active).

`COc1ccc(N2CCN(CC(O)COc3ccc(C(C)C)c(C)c3)CC2)cc1` (stereo unspecified): the Potency entry in assay [2], in assay [3], in assay [4], in assay [5] and in assay [6] was “inactive” throughout.

In the case of `COc1ccc2ccccc2c1C(O)c1nccn1C` (stereo unspecified), the Potency in assay [1] was 8.19 µM (active). Further, the Potency result in assay [2], in assay [3], in assay [4] and in assay [5] was “inactive” in each case.

On to `COc1ccc2c(Cl)c(C(=O)N/N=C3\CCCC(=O)C3)sc2c1`, for which the Potency entry in assay [2], in assay [3] and in assay [5] was “inactive” in each case. In addition, the Potency in assay [4] was 30.1 µM (active); in assay [6] it was 39.8 µM (active).

With `COc1ccc(Cn2c(=O)cc(C)[nH]c2=S)cc1`, the Potency result in assay [2], in assay [3] and in assay [4] was “inactive” each time. The activity change, negative = inhibition in assay [5] was -27% [at 30.8 µM]. For the same compound, the activation in assay [6] was -6.93% [at 30.8 µM].
